Experimental data taken from PubChem BioAssay AID1863 (Southern Research Specialized Biocontainment Screening …, 2009).
Several values for one entry are separate records, joined by “and”; a condition that tells them apart may be missing. Identical values can stand only once. Hit rate of the full screen: of about 300,000 compounds, about 480 (0.16%) were called active.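 How the source made its calls: active means inhibition over 29.93%, a cutoff 3 SD above the screen mean, later confirmed by dose response; inconclusive means inhibition over 29.93% but no dose response follow-up; inactive means inhibition at most 29.93% or unconfirmed.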 The list is a sample of the results. Entries with a potency or affinity are not part of this list.

test: PhoP-dependent GFP reporter repression – Salmonella Typhimurium, primary screen (AID 1863);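 further: 0% = low Mg2+ inducing control and 100% = high Mg2+ repressing control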; details: S. Typhimurium PhoP-regulated promoter GFP reporter, 4 h; at 50 µM; hits give high values

inhibition, inactive:
Cc1c(N2C(=O)c3ccc(Br)cc3C2=O)c(=O)n(-c2ccccc2)n1C 2.78%, C=CCNC(=S)N1CCN(c2ncc3c(=O)c(C(=O)O)cn(CC)c3n2)CC1 14%, CCCCCCn1cc(C(=O)O)c(=O)c2cc(F)c(N3CCN(C(=O)OCC)CC3)cc21 5.63%, CCn1cc(C(=O)O)c(=O)c2cnc(N3CCN(C(=S)Nc4ccccc4)CC3)nc21 5.11%, CCCCCCCCC(=O)N1CCN(c2cc3c(cc2F)c(=O)c(C(=O)O)cn3CC)CC1 1.94%, CCCCCCCC(=O)N1CCN(c2cc3c(cc2F)c(=O)c(C(=O)O)cn3CC)CC1 9.66%, CCOC(=O)c1cn(CC)c2cc(N3CCN(C)CC3)c(F)cc2c1=O 0.76%, O=C(N/N=C1\CC2CC=CC12)c1ccccc1Cl (stereo unspecified) -4.57%, CC1(C)C(=O)Nc2ccccc2N1C(=O)c1ccc([N+](=O)[O-])cc1 7.48%, CCS(=O)(=O)N1CCCC(C(=O)NCC2CCCO2)C1 (stereo unspecified) 9.13%, COCCn1c(SCc2nnc(-c3ccccc3)o2)nc2sc3c(c2c1=O)CCC3 1.92%, O=C(NCc1cccnc1)/C(=C/c1ccco1)NC(=O)c1ccccc1 -2.07%, CCOc1ccc(C(=O)OCC(=O)NCCCc2ccccc2)cc1 -6.34%, COCCN1C=C2C(=O)C(C)(OC(=O)C3CCCC3)C(=O)C(c3ccccc3)=C2C=C1CCCC(=O)OC (stereo unspecified) 0.275%, O=C(c1ccc(NS(=O)(=O)c2ccc3c(c2)OCCO3)cc1)N1CCCCC1 -6.01%, Cn1cc(S(=O)(=O)NC2CCCCC2)c(=O)n(C)c1=O -6.38%, Cc1cc(C)nc(/N=C(\N)N(Cc2ccccc2)Cc2ccccc2)n1 -3.9%, COc1ccc(/C=N/NS(=O)(=O)c2ccc(C)cc2)cc1OC(=O)c1ccccc1 -3.56%, CCCCCCn1cc(C(=O)O)c(=O)c2cc(F)c(N3CCN(C)CC3)cc21 -2.32%, O=C(O)c1cn(C2CC2)c2cc(N3CCN(S(=O)(=O)c4ccc5c(c4)OCCO5)CC3)c(F)cc2c1=O 28.5%, CCN(C(=O)COC(=O)c1ccc(C)c(S(=O)(=O)N2CCCCC2)c1)C1CCS(=O)(=O)C1 (stereo unspecified) -0.22%, CC(Oc1ccccc1)C(=O)N=C1SC2CS(=O)(=O)CC2N1c1cccc(F)c1 (stereo unspecified) -0.94%, COc1ccc(S(=O)(=O)N(C)c2ccc(C(=O)NCC3CCCO3)cc2)cc1 (stereo unspecified) 15.5%, CN(C)NC1CC(=O)N(c2ccccc2)C1=O (stereo unspecified) -0.29%, CCOP(=O)(OCC)C(C)(C)NC(=O)c1cc([N+](=O)[O-])cc([N+](=O)[O-])c1 -1.13%, O=C1C(O)=C(O)C(=O)c2ccccc21 9.48%, O=C1Nc2ccccc2C1=O 6.44%, COC(=O)C1=C(SC)N(c2ccccc2)C(c2ccccc2)CC1=O (stereo unspecified) 11.8%, NC(=O)C[n+]1ccc(/C=N/O)cc1 -4.29%, CCCCCCCCCCCCCCCC[n+]1ccc(C(N)=O)cc1 20.5%, CCS(=O)(=O)N1CCCC(C(=O)NCCCOC)C1 (stereo unspecified) -8.48%, CC1(N(O)/C=C2\C=CC=CC2=O)CCCCC1=O (stereo unspecified) -4.1%, COC(=O)CCC(=O)Nc1ccccc1C(N)=O 15.3%, COc1ccc(O)c(/C=N/NC(=S)Nc2cccc(S(=O)(=O)N(C)C)c2)c1 22.2%, CN(C)S(=O)(=O)c1cccc(NC(=S)N/N=C/c2ccc(O)c(O)c2O)c1 -0.51%, Cc1ccc(Nc2nc(N)c([N+](=O)[O-])c(NCc3ccccc3)n2)cc1 -2.58%, O=C1C(=O)c2ccc(-c3ccccc3)cc2-c2ccccc21 -10.4%, Nc1ccc2c(c1)C(=O)c1ccccc1C2=O 8.76%, CC(=O)Nc1ccc(S(=O)(=O)N2C(C)CCCC2C)cc1 (stereo unspecified) 11.1%, COc1cc(/C=N/NC(=O)Cn2nnc3ccccc32)ccc1O -5.12%, COc1ccc(/C=N/NC(=O)Cn2nnc3ccccc32)cc1OC -6.81%, COCCNC(=O)C1CCC(Cn2c(=S)[nH]c3ccccc3c2=O)CC1 (stereo unspecified) 4.17%, CC(C)(C)/C(O)=C/c1nc2ccccc2oc1=O -5.43%, Cc1ccc2oc(=O)c(/C=C(\O)C(C)(C)C)nc2c1 -0.34%, CC(=O)Nc1ccc(CN(C)CC2CCCN(CCc3cccc(C(F)(F)F)c3)C2)cc1 (stereo unspecified) 8.69%, COc1ccccc1N=CC=C1OC(C)(C)C(C)(C)O1 -3.09%, CCC[C@@H](CNC)NC[C@H](Cc1ccccc1)NCCCCc1ccccc1 3.18%, CCC[C@H](CN[C@@H](CNC)[C@H](C)CC)NCCc1cc(C(F)(F)F)cc(C(F)(F)F)c1 19.5%, CC(Cc1cccc(C(F)(F)F)c1)NCCOC(=O)c1ccccc1 (stereo unspecified) -9.48% and -7.52%, CNC[C@@H](C)NC[C@@H](Cc1ccccc1)NCCc1ccccc1 9.81%, Cc1ccccc1-c1noc(CCC(=O)NCC2CCCO2)n1 (stereo unspecified) 6.26%, O=C1OCCC/C1=C\c1ccc2c(c1)OCO2 1.4%, O=C(Cc1nc2ccccc2[nH]1)c1cccc([N+](=O)[O-])c1 -11.1%, CCC(=O)N1C(=O)C2(Nc3ccccc3N2)c2ccccc21 -1.88%, CC(C)(C)c1ccc(NC(=O)COC(=O)c2ccc(NS(=O)(=O)c3ccc(F)c(F)c3)cc2)cc1 1.23%, CCCCOc1ccc(CN(C)c2ncnc(N)n2)cc1 -10.1%, CCCOc1ccc(Cc2nc(N)nc(N)n2)cc1 20.1%, Cc1cc(=O)[nH]c(Cc2ccc(OC(C)C)cc2)n1 10.3%, COc1cc(C)c(Cc2cnc(N)nc2N)cc1OC -1.03%, CC(C)Oc1ccc(Cc2cnc(=S)[nH]c2N)cc1 5.16%, COc1ccc(Cc2c(N)nc(N)nc2N)cc1 2.89%, O=C(Nc1ccc(N2CCOCC2)c(Cl)c1)c1ccc(F)cc1 -2.15%, S=C(NCC1CCCO1)c1ccc(Br)cc1 (stereo unspecified) 2.88%, CCOC(=O)C1(C)/C(=N/Nc2ccccc2)C(=O)C(=O)N1c1ccccc1 (stereo unspecified) -7.22%, CCCn1cnnc1CNC(=O)C1CCC(=O)N(CCCc2ccccc2)C1 (stereo unspecified) 2.57%, CCOC(=O)c1cc(S(=O)(=O)NCC2CCN(Cc3cccc(C)c3)CC2)cn1C 1.53%, O=C(Nc1ccnn1C1CCN(C(=O)c2c(F)cccc2F)CC1)C1CC1 -1.51%, Cc1ncc(CN2CCCC(CCC(=O)NCc3ccc(F)c(F)c3)C2)s1 (stereo unspecified) -2.44%, Cn1cnc([N+](=O)[O-])c1Oc1ccccc1 21.7%, Cn1cnc([N+](=O)[O-])c1Oc1ccc2ccccc2c1 16.2%, CCCCCCC(C)n1[nH]c(=O)cc1N (stereo unspecified) 0.2%, Cc1ccc(-c2noc(CN3C(C)CCCC3C)n2)cc1 (stereo unspecified) 3.05%, Cc1ccc(C(=O)NC2CCCCC2)cc1S(=O)(=O)N1CCCC1 4.45%, CS(=O)(=O)c1ccc(C(=O)NC(Cc2ccccc2)c2ccccc2)cc1 (stereo unspecified) 4.54%, O=C(O)c1cc(S(=O)(=O)NC(CO)C(O)c2ccc([N+](=O)[O-])cc2)ccc1Br (stereo unspecified) 8.08%, CS(=O)(=O)c1ccc(C(=O)NCc2ccccc2F)cc1 -3.92%, Cc1ccc(NC(=S)NC(CO)C(O)c2ccc([N+](=O)[O-])cc2)cc1 (stereo unspecified) 8.17%, Cc1cccc(CN2CCN(Cc3cccc(-n4cccn4)c3)CC2CCO)n1 (stereo unspecified) -2.39%, O=C1CCN(Cc2ccc(Cl)cc2)N1 -4.83%, CC(=O)c1cccc(S(=O)(=O)Nc2ccc(N3CCOCC3)cc2)c1 -4.4%, NC1=NC[C@@H](Cc2ccc(O)cc2)N1CCC12CC3CC(CC(C3)C1)C2 -0.89%, NC1=NC[C@H](Cc2ccc(O)cc2)N1CC1CCCCC1 3.06%, CCCCN1C(N)=NC[C@H]1Cc1ccc(O)cc1 5.24%, NC1=NC[C@H](c2ccccc2)N1CC1CCCCC1 -3.43%, CCCCN1C(N)=NC[C@@H]1Cc1ccc(O)cc1 0.58%, CCCCN1C(N)=NC[C@@H]1c1ccccc1 -3.32%, NC1=NC[C@@H](Cc2ccc(O)cc2)N1CC1CCCCC1 -0.19%, NCCCC[C@H]1CN=C(N)N1CCCCC1CCCCC1 11.9%, Cc1ccccc1OCC(=O)Nc1ccc(N2CCN(C)CC2)c(Cl)c1 5.97%, COC(=O)c1ccc(OCC(=O)c2ccc(C)c(C)c2)cc1 -11.3%, CCOC(=O)c1c(-c2ccccc2)nc2cc(C)ccn12 -0.32%, Nc1nonc1NN=C1CCCCC1 2.62%, COc1ccc(N(CC(=O)NC2CCCC2)C(=O)c2ccc(C)s2)cc1OC -1.51%, Cc1ccc(S(=O)(=O)N/N=C/c2cccs2)cc1 1.58%, COc1ccc(OC)c(S(=O)(=O)CC(O)CS(=O)(=O)c2ccccc2)c1 (stereo unspecified) -7.1%, O=C(CC1C(=O)NCCN1CCCc1ccccc1)NCCc1ccccc1F (stereo unspecified) 5.1%
